This passage reports outcome and AC50 results from PubChem BioAssay (EPA / NIEHS).

Active and inactive are the calls of the source. Rule for the calls: active = hit-call score of the fitted dose curve at least 0.9, where 1 is the maximum; inactive = score below 0.9.

One may read the AC50 as the concentration at which the activity in the assay is half-maximal.

Read-out in the test: CD40, CD40 (gene 958)
As to the kind of experiment: BSK_SAg_CD40: BioMAP Diversity Plus: SAg Assay for CD40 Biomarker Activity (AID 2283088). Particulars: primary human HUVEC with PBMC; actives raise or lower the signal. The gist of the method: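 HUVEC plus PBMC co-culture, superantigen-activated, with CD40 read by ELISA 24 h after dosing. Curves fitted in both directions against DMSO. Overt cytotoxicity checked by parallel SRB total-protein staining.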
Turning to `Cc1cc(C)nc(Nc2ccccc2)n1`, the outcome was inactive. Still for that read-out and setting: the result for `CC(C)Nc1nc(Cl)nc(NC(C)C)n1` reads “inactive”. For `CO/N=C(/C1=NOCCO1)c1ccccc1Oc1ncnc(Oc2ccccc2Cl)c1F`, the AC50 was 14.9 µM (active).

For `CNC(=O)Oc1cccc2ccccc12`, the outcome was inactive. For the compound `COC(=O)c1c(C(F)F)nc(C(F)(F)F)c(C2=NCCS2)c1CC(C)C`, the AC50 was 24 µM (active). In the case of `CC(C)(C)C(=O)C(Oc1ccc(Cl)cc1)n1cncn1` (stereo not given), the result was inactive. Take `Clc1nc(Cl)nc(Nc2ccccc2Cl)n1`: the result was inactive. Regarding `CCCCOCN(C(=O)CCl)c1c(CC)cccc1CC`, the half-maximal activity concentration (AC50) is 30.8 µM (active). In the case of `CCOc1nc(F)cc2nc(S(=O)(=O)Nc3c(Cl)cccc3Cl)nn12`, the result was inactive. As for `Cc1c(COC(=O)[C@@H]2[C@H](/C=C(\Cl)C(F)(F)F)C2(C)C)cccc1-c1ccccc1`, the AC50 was 16.5 µM (active). As to `Nc1c(Cl)c(Cl)nc(C(=O)O)c1Cl`, the outcome was inactive. Same read-out and setting: the same measure for `O=C(O)c1c(Cl)ccc2cc(Cl)cnc12`: “inactive”; for `C=C(C)CN(CC)c1c([N+](=O)[O-])cc(C(F)(F)F)cc1[N+](=O)[O-]`: “inactive”. Same read-out and setting: the result for `CC(C)NC(=O)N1CC(=O)N(c2cc(Cl)cc(Cl)c2)C1=O` reads “inactive”. Regarding `Cc1ccc(N=CN(C)C=Nc2ccc(C)cc2C)c(C)c1`, the AC50 is 31.9 µM (active).

Take `CCOP(=S)(OCC)Oc1nc(Cl)n(C(C)C)n1`: the result was inactive. Still for that read-out and setting: the same measure for `Cc1nc(N(C)C)nc(OC(=O)N(C)C)c1C`: “inactive”; for `Nc1cnn(-c2ccccc2)c(=O)c1Cl`: “inactive”. The same measure, in the same setting: the result for `CCN(CC)C(=O)C(C)Oc1cccc2ccccc12` (stereo not given) reads “inactive”; that for `Nc1c(Cl)c(F)nc(OCC(=O)O)c1Cl`, “inactive”. Regarding `CCOP(=O)(OCC)Oc1nc(Cl)c(Cl)cc1Cl`, the AC50 was 20 µM (active). Still for that read-out and setting: the result for `CSC(=O)c1c(C(F)F)nc(C(F)(F)F)c(C(=O)SC)c1CC(C)C` reads 34 µM (active). For `COP(=O)(OC)O/C(C)=C/C(=O)N(C)C`, the outcome was inactive.

As to `COc1cc(OC)nc(NC(=O)NS(=O)(=O)c2ncccc2OCC(F)(F)F)n1`, the result was inactive. For `CN=C=S`, the AC50 was 13.5 µM (active). For `COc1cc(Cl)c(OC)cc1Cl`, the result was inactive. `OC(c1ccc(Cl)cc1)(c1ccc(Cl)cc1)C(Cl)(Cl)Cl`: the AC50 was 29.9 µM (active). The same measure, in the same setting: the same measure for `COC(=O)N(C(=O)N1CO[C@@]2(C(=O)OC)Cc3cc(Cl)ccc3C2=N1)c1ccc(OC(F)(F)F)cc1`: 5.46 µM (active). On to `CC(C)C1(C)N=C(c2ncccc2C(=O)O)NC1=O` (stereo not given), for which the outcome was inactive.

On to `CN/C(=N\[N+](=O)[O-])NCc1cnc(Cl)s1`, for which the outcome was inactive.

For the compound `Cn1c(-c2ccccc2)cc(-c2ccccc2)[n+]1C`, the AC50 is 7.51 µM (active).

With `Clc1cccc(C(Cl)(Cl)Cl)n1`, the outcome was inactive. As for `COC(=O)NS(=O)(=O)c1ccc(N)cc1`, the outcome was inactive. `Cc1cnc(C2=NC(C)(C(C)C)C(=O)N2)c(C(=O)O)c1` (stereo not given): the result was inactive. The same measure, in the same setting: the result for `O=C(Nc1ccccc1-c1ccc(Cl)cc1)c1cccnc1Cl` reads “inactive”.
